The source made the active and inactive calls.
Legend:
[1] = compounds binding Alexa647 anti-His antibody – biochemical, small-molecule microarray, 635 nm fluorescence, artefact control for SMM control protein annotation, primary screen (AID 1128); conditions: higher = more signal;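 also: score merges feature fluorescence with signal-to-noise for each printed compound spot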
[2] = test system: Human papillomavirus type 1a E7 protein (residues 1-88); experiment: HPV1a E7 small-molecule binders, primary screen, biochemical, small-molecule microarray, residues 1-88, 635 nm (AID 1129); conditions: small-molecule microarray binding, fluorescence 635 nm; higher = more signal
[3] = target: Focal adhesion kinase 1 (Homo sapiens) (UniProt Q05397); experiment: PTK2 protein binding on printed compound slides – biochemical, small-molecule microarray, 635/667 nm fluorescence, BSA, DTT, primary screen (AID 1130); conditions: 635 nm fluorescence, higher = more signal;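 also: composite of spot emission at 667 nm and signal to noise over triplicate slides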
Chain of Focal adhesion kinase 1 (Homo sapiens) (Q05397 whole entry, looked up): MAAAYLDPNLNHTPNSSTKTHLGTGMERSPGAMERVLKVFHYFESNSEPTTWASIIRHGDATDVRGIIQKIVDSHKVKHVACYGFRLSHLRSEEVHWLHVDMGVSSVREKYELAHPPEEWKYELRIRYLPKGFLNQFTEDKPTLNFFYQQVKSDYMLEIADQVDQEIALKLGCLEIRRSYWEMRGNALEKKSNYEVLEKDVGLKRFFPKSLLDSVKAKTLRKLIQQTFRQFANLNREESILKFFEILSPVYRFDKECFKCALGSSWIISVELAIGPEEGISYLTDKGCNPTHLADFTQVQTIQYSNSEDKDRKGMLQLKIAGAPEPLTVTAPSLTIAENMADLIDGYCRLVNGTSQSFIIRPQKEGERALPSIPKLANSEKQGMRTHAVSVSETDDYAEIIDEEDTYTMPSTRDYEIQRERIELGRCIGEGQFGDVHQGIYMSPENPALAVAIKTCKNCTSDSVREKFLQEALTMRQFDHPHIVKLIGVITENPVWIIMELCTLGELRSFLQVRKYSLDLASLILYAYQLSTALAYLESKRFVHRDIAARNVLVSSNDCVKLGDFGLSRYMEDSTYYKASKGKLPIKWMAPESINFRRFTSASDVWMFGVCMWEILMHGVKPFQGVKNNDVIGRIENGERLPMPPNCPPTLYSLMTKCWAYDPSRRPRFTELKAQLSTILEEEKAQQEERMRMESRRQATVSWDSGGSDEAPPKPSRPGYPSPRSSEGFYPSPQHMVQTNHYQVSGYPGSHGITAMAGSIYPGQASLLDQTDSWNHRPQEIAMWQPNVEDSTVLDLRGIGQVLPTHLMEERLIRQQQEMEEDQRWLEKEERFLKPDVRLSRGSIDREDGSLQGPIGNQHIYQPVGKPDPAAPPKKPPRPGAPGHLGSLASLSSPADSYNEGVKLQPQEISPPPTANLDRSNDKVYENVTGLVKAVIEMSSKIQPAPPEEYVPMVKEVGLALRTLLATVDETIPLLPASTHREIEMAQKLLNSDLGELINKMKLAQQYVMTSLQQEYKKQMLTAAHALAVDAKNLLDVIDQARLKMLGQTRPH

[4] = test system: Fibrinogen (Alexa647-labelled); experiment: Alexa647-fibrinogen binding to printed small molecules – biochemical, small-molecule microarray, 635/667 nm fluorescence, artefact control for SMM control-protein annotation, profiling panel (AID 1131); conditions: fibrinogen-A647 binding fluorescence, higher = more signal;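 also: z-score merges 667 nm fluorescence with per-spot signal-to-noise over triplicate slides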
[5] = target: Follistatin (Homo sapiens) (UniProt P19883); experiment: FST protein binding to printed compounds – biochemical, small-molecule microarray, 635/667 nm fluorescence, primary screen (AID 1132); conditions: 635 nm fluorescence, higher = more signal
Chain of Follistatin (Homo sapiens) (P19883 whole entry, looked up): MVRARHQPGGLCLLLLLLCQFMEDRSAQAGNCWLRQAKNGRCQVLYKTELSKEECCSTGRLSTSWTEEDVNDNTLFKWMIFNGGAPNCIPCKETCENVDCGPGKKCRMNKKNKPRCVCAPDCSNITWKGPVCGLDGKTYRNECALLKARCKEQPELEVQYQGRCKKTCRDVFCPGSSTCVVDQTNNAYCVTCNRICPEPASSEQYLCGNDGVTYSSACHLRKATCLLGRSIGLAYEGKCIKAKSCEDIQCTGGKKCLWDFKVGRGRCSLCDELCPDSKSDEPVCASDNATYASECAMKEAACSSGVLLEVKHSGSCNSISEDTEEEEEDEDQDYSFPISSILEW

[6] = target: Fibroblast growth factor 2 (Homo sapiens) (UniProt P09038); experiment: basic fibroblast growth factor binding to printed compounds – biochemical, small-molecule microarray, 635/667 nm fluorescence, primary screen (AID 1133); conditions: FGF2, fluorescence 635/667, higher = more signal
Chain of Fibroblast growth factor 2 (Homo sapiens) (P09038 whole entry, looked up): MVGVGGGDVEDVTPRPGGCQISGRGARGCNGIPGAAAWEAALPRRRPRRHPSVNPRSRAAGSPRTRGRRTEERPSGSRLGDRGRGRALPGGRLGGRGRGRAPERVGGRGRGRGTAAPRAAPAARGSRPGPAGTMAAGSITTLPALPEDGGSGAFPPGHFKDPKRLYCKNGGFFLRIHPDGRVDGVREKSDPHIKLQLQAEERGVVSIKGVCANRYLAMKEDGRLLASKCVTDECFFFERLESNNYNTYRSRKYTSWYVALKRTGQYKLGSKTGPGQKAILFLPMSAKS

[7] = JC-1 mitochondrial potential readout, lung cancer cells – cell-based, A549, JC-1 fluorescence, basal, 24 h, 100 nL, profiling panel (AID 1138); conditions: higher = more signal;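 also: A549 lung adenocarcinoma cells under basal conditions with no added stimulus; test concentration not given here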
Lefty1 = Lefty1 protein binding to printed compounds – biochemical, small-molecule microarray, 635/667 nm fluorescence, primary screen (AID 1139); conditions: fluorescence 635/667, higher = more signal
[8] = test system: wheat germ agglutinin (Triticum aestivum), Alexa647-labelled; experiment: Alexa647-WGA lectin binding to printed small molecules – biochemical, small-molecule microarray, 635/667 nm fluorescence, artefact control for SMM control-protein annotation, profiling panel (AID 1140); conditions: WGA-A647 binding, 635 nm fluorescence, higher = more signal;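 also: score merges 667 nm feature emission with signal to noise over triplicate slides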
[9] = target: Luciferin 4-monooxygenase (Photinus pyralis) (UniProt P08659); experiment: inhibition of purified Photinus pyralis luciferase – biochemical, luminescence, purified enzyme, 2006 set, primary screen (AID 1141); conditions: purified firefly luciferase, SteadyGlo luminescence, 30 min; higher = more signal, called active from +8 up or from −8 down;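 also: cell-free assay with purified firefly luciferase at 100 ng per well in PBS; test concentration not given here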
Chain of Luciferin 4-monooxygenase (Photinus pyralis) (P08659 whole entry, looked up): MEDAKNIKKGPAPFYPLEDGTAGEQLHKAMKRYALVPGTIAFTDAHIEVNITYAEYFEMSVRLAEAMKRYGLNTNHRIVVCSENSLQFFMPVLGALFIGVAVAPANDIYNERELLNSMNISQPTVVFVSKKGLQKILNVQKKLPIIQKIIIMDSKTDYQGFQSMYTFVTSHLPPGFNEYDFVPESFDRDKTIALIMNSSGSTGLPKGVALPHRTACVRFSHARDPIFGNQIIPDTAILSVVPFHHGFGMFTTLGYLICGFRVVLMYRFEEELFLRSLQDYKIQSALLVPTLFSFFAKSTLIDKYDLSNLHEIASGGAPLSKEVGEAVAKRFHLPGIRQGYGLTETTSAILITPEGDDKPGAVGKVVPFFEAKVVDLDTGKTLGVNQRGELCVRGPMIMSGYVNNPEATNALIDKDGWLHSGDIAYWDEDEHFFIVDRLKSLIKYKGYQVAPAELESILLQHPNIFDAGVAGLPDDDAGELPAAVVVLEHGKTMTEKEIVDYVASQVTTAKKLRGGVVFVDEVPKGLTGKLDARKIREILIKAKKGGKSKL

Compound | composite z-score [1] | composite z-score [2] | composite z-score [3] | composite z-score [4] | composite z-score [5] | composite z-score [6] | z-score [7] | composite z-score (Lefty1) | composite z-score [8] | z-score [9]
C=CC[C@H](OC(=O)Nc1ccc(SC)cc1)c1ccc(O)c(F)c1 | 0.434 | 0.294 | -0.502 | -0.0381 | 0.137 | 0.244 | -1.34 | -0.173 | 0.541 | -1.83 (inactive)
COCCOC(=O)N1C(=O)[C@@]2(c3cc(C#CCCO)ccc31)[C@H](c1ccc(O)cc1)N1[C@H](c3ccccc3)[C@H](c3ccccc3)OC(=O)[C@H]1[C@@H]2C(=O)NC[C@H](O)c1ccccc1 | 2.05 | 1.2 | 0.553 | 0.0868 | 1.17 | 0.767 | -0.703 | 0.958 | -0.333 | -1.52 (inactive)
C[C@@]1([C@@H](NS(=O)(=O)c2cccc3cccnc23)c2ccc(-c3ccccc3)cc2)C[C@H]1C1CCCCC1 | 0.431 | 1.18 | 1.14 | -0.744 | 0.247 | -0.506 | 0.00915 | -0.959 | 0.655 | 1.29 (inactive)
COc1ccc([Si](C)(C)[C@H]2[C@H](CC(=O)N(CCO)Cc3ccccc3)O[C@@]3(C(=O)N(Cc4ccc(N5C(=O)c6cccc7cccc5c67)cc4)c4ccccc43)[C@@H]2C)cc1 | 0.53 | 0.714 | 0.0253 | 0.624 | 1.17 | 1.06 | -0.701 | 1.2 | 0.59 | -0.354 (inactive)
COCCOC(=O)N1C(=O)[C@@]2(c3cc(C#CCNC(N)=O)ccc31)[C@H](c1ccccc1OCCO)N1[C@H](c3ccccc3)[C@H](c3ccccc3)OC(=O)[C@H]1[C@@H]2C(=O)N1CCCCCCC1 | 0.364 | 1.17 | 0.183 | 0.858 | 1.28 | 0.937 | -1.51 | 0.76 | 1.13 | -0.193 (inactive)
COC(=O)[C@@]1(Cc2ccc(F)cc2)[C@H]2c3cc(C(=O)N4CCCC4)n(CCc4c[nH]c5cc(F)ccc45)c3C[C@H]2CN1C(=O)c1ccccc1 | 1.43 | 1.26 | 1.16 | 0.999 | 1.13 | 0.296 | 0.592 | 0.293 | 0.832 | 2.41 (inactive)
COCCCNC(=O)[C@]1(Cc2ccccc2N=[N+]=[N-])N=C(c2ccc(OCCCO)cc2)O[C@@H]1c1ccccc1 | 2.96 | 1.24 | 1.05 | 0.977 | 1.25 | 0.94 | 2.2 | -0.252 | 1.3 | -1.9 (inactive)
CC(C)N1C(=O)[C@@]2(Cc3ccccc31)c1ccccc1C(=O)N(Cc1ccccc1)[C@H]2c1ccc(CO)cc1 | 2.84 | -0.299 | -0.0689 | -0.375 | 0.848 | 0.203 | 0.591 | 0.13 | -0.622 | -0.52 (inactive)
C=CCNC(=O)[C@H]1[C@@H]2C(=O)O[C@@H](c3ccccc3)[C@@H](c3ccccc3)N2[C@@H](c2ccc(O)cc2)[C@]12C(=O)N(C(=O)OCCOC)c1ccc(C#Cc3ccc(OC)cc3)cc12 | 0.91 | 1.13 | 0.319 | 0.658 | 0.751 | 0.817 | -1.33 | 0.402 | 0.58 | 0.39 (inactive)
COCCOC(=O)N1C(=O)[C@@]2(c3cc(C#CC4=CCCCC4)ccc31)[C@H](c1ccc(O)cc1)N1[C@H](c3ccccc3)[C@H](c3ccccc3)OC(=O)[C@H]1[C@@H]2C(=O)N1CCc2cc(OC)c(OC)cc2C1 | 1.38 | 1.19 | 0.567 | 0.789 | 0.427 | 0.423 | 0.273 | 0.0605 | 0.726 | 0.0369 (inactive)
CC(C)[Si](C#Cc1ccccc1)(O[C@H](c1ccccc1)c1cn(Cc2ccccc2)nn1)C(C)C | 0.409 | 1.11 | 0.188 | 0.588 | 1.11 | 1.3 | -0.485 | -0.0104 | 0.139 | -1.3 (inactive)
C=C(CCCC)C(=O)CC[C@@H](OC(C)=O)c1ccc(OCCO)cc1 | 1.51 | -0.161 | -0.162 | -0.134 | 1.46 | 1.4 | -0.275 | 1.69 | -0.578 | -1.4 (inactive)
COCCOC(=O)N1C(=O)[C@@]2(c3cc(C#CCNC(N)=O)ccc31)[C@H](C(=O)Nc1nc3ccccc3s1)[C@H]1C(=O)O[C@H](c3ccccc3)[C@H](c3ccccc3)N1[C@@H]2c1ccc(O)cc1 | 0.216 | 0.93 | 0.164 | 0.9 | 1.31 | 0.802 | -2.44 | 0.392 | 0.934 | -0.518 (inactive)
COCCCNC(=O)[C@@]1(Cc2ccccc2I)c2ccccc2C(=O)N(Cc2ccccc2C(F)(F)F)[C@H]1c1ccc(CO)cc1 | 0.611 | 0.742 | -0.0483 | 0.0568 | 0.672 | -0.742 | 0.104 | -1.15 | -0.107 | 0.636 (inactive)
CC(C)C[C@@H]1NC(=O)[C@@H]2C[C@H](C(=O)NCCCCCCNC(=O)CS)[C@H](c3ccc(O)cc3)N2C1=O | 2.1 | 1.28 | 0.116 | 0.913 | 1.46 | 1.62 | -1.16 | 1.41 | 0.907 | -0.677 (inactive)
C=C[C@H](OC)[C@@H](O)c1ccc(OC)c(O)c1 | -0.495 | -1.4 | -0.833 | -1.99 | -0.857 | 0.598 | 0.793 | -1.82 | -0.609 | -1.1 (inactive)

Source: PubChem BioAssay
